Sampled rows, rich in hits. Any-hit rate of the full collection: about 1.7%.
Rin1-Abl PPI inh = inhibitors of human Rin1-Abl protein interaction | P00519+Q13671 | TR-FRET Rin1/Abl binding, biochemical | inhibition, % at 7.35 µM | actives 0.4% (n = 360,000) | AID 588664; in the data active means inhibition above about 5%, passing the limit was not always enough
p97 ATPase inh = blocks human p97 ATPase activity; P55072; recombinant p97 ATPase, Kinase-Glo ATP luminescence, 3 h; inhibition, % at 8 µM; actives 0.42% (n = 220,000); AID 1481; in the data active means inhibition above about 15%;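 further: 0% = DMSO vehicle and 100% = wells lacking enzyme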
LYPLA1 counter = LYPLA1 (human) inhibition in PME1 counter-screen; actives 0.16% (n = 320,000); O75608; recombinant LYPLA1, FP-Rh probe fluorescence polarization; AID 2174; inhibition, % at 5.9 µM;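 active means inhibition above the mean of all tested compounds plus 3 SD, set per campaign, cut at about 14% in these data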;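 further: inhibitors block serine hydrolase probe labeling of LYPLA1 so polarization falls; 0% = enzyme with DMSO and 100% = wells lacking LYPLA1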
PREPL inhibitor = inhibits the human prolyl oligopeptidase-like enzyme; Q4J6C6; recombinant PREPL, fluorescence polarization activity-based probe; inhibition, % at 5.96 µM; actives 0.68% (n = 320,000); AID 2751; in the data active means inhibition above about 43%;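 further: 0% = enzyme with DMSO and 100% = wells lacking enzyme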
Hck-Nef inh = inhibitors of human Hck kinase activated by Nef | Recombinant Hck-YEEI plus Nef, Z-Lyte FRET kinase assay | inhibition, % at 20 µM | actives 0.68% (n = 220,000) | AID 463187;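 active means Hck-Nef kinase inhibition above about 50%, limit read from the data; inactive means inhibition below that limit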;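 further: 0% = DMSO with Hck plus Nef and 100% = Hck alone without Nef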
Target sequence (P08631 whole entry, looked up): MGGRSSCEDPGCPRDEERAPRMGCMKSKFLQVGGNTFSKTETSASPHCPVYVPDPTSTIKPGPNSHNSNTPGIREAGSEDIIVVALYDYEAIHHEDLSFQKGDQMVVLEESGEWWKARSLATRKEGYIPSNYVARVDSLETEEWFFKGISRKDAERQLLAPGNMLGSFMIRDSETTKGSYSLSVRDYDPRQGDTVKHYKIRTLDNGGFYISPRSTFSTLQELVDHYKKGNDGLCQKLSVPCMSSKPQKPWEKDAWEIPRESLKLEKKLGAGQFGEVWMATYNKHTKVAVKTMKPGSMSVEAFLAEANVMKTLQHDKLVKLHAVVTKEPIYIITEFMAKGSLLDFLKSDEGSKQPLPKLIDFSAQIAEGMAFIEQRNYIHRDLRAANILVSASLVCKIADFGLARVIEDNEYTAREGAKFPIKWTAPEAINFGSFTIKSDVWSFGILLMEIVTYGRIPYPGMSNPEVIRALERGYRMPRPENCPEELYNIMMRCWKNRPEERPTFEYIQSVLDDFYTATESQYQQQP
LYPLA2 counter = blocks human lysophospholipase 2, a PME1 counter-screen; recombinant LYPLA2, FP-Rh probe fluorescence polarization; AID 2177; inhibition, % at 5.9 µM; actives 0.38% (n = 320,000); O95372;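 active means inhibition above the screen-wide mean plus 3 SD, limit set per campaign, cut at about 26% in these data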;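 further: 0% = LYPLA2 with DMSO and 100% = wells lacking LYPLA2 enzyme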
p97 confirm = human p97 ATPase inhibition, confirmation; actives 44% (n = 760); AID 1517; shares compounds with p97 ATPase inh; recombinant p97 ATPase, Kinase-Glo ATP luminescence; inhibition, % at 8 µM;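 active means percent inhibition of p97 ATPase above a set limit, the primary screen's mean plus 3 SD, cut at about 15% in these data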;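 further: 0% = DMSO wells and 100% = wells lacking p97 protein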
* = called active by the depositor; · = not tested or not shown.

SMILES	Rin1-Abl PPI inh	p97 ATPase inh	LYPLA1 counter	PREPL inhibitor	Hck-Nef inh	LYPLA2 counter	p97 confirm
NC(=O)c1ccsc1NC(=O)COC(=O)C1CC2CCCC(C1)C2=O (stereo not given)	0	9	5	12	30	9	·
CCc1ccc(NC(=O)CCN2C(=O)c3cccnc3C2=O)cc1	4	-2	2	5	0	4	·
Nc1c(C(=O)N/N=C/c2cccnc2)oc2nc(-c3ccco3)cc(-c3ccco3)c12	3	17*	-2	29	64*	-9	4
CC(C)(C)c1ccc(-c2c(C#N)c(N)nc3c2CCCC3)s1	2	-7	-1	-2	0	-2	·
O=C(O)c1ccc2c(=O)n3c(nc2c1)/C(=C/c1cccc(Cl)c1Cl)CC3	-1	·	-12	0	·	2	·
CCOC(=O)C1=C(c2ccccc2)NC(N)=NC1c1ccc(OCc2ccc(Cl)cc2)c(OC)c1 (stereo not given)	-2	20*	-1	24	-31	1	28*
O=C1NCCCCC1NC1CC(=O)N(c2ccccc2)C1=O (stereo not given)	0	17*	5	-5	8	4	9
FC(F)(F)c1ccccc1Cc1c(-c2cccc(Br)c2)nc2ccc(Cl)cn12	5	·	·	·	·	·	·
Cc1c(Br)c(O)c(Br)c2sc(=O)oc12	1	22*	-6	11	2	0	7
CCOC(=O)C1CCN(C2=NC(=O)/C(=C/c3ccc(OC)c(OC)c3)S2)CC1	-2	·	-2	1	·	-2	·
NS(=O)(=O)c1ccc(CCNc2ncnc3c2c(-c2ccccc2)cn3-c2ccc(F)cc2)cc1	2	30*	3	8	1	5	24*
CCOc1ccc(N=C2SC(C(=O)Nc3ccccc3C#N)C(N)=C2C(=O)Nc2ccc(Cl)cc2)cc1 (stereo not given)	0	19*	-30	-3	19	-41	24*
CC(C)OCCCn1c(-c2ccco2)nc2nc3ccccc3nc21	-6	0	-1	9	131*	1	·
O=C(CCN1C(=O)[C@@H]2Cc3ccccc3CN2C1=O)N[C@@H](Cc1ccccc1)C(=O)O	1	·	2	12	·	1	·
COC(=O)c1ccc(COc2ccccc2/C=C(\C#N)C(=O)Nc2ccc(C)cc2)cc1	1	0	-2	-4	10	-1	·
O=C(COC(=O)c1ccc2c(c1Cl)C(=O)c1ccccc1C2=O)NC1CC1	1	25*	0	30	4	8	22*
CC(NC(=O)OC(C)(C)C)C(=O)Oc1ccc2ccc(=O)oc2c1 (stereo not given)	-1	0	0	5	74*	-1	·
Cn1c(-c2ccccc2)c(/C=N/NC(=O)c2ccc(O)cc2)c2ccccc21	-3	17*	-7	7	1	-1	28*
Cc1[nH][nH]c(=O)c1C(c1ccc(-c2cccc(C(=O)O)c2)o1)c1c(C)[nH][nH]c1=O	8	19*	-4	13	24	1	12
Cc1[nH][nH]c(=O)c1C(c1ccc(-c2ccccc2C(=O)O)o1)c1c(C)[nH][nH]c1=O	4	22*	0	6	6	5	24*
C#CCOCCOCCOCCNc1nc(N2CCN(C(=O)[C@H](CCC(=O)O)n3cc(C(N)CC(C)C)nn3)CC2)nc(N2CCN(C(=O)[C@H](Cc3cc4ccccc4[nH]3)n3cc(C(N)[C@H](C)CC)nn3)CC2)n1 (stereo not given in full)	·	-1	-2	24	7	-2	·
COc1ccc2cc(CCNC(=O)c3ccc(S(=O)(=O)N4CCOCC4)cc3)c(=O)[nH]c2c1	2	·	-3	0	·	4	·
C[N+](C)(CC#N)C/C=C\c1ccccc1	0	17*	-1	-11	10	-6	4
COc1cc(/C=C/C(=O)OCC(=O)N2c3ccccc3CC2C)cc(OC)c1OC (stereo not given)	0	·	-2	-8	·	2	·
O=C(CSc1nnc(NC(=O)c2ccccc2)s1)NC1CCCC1	1	·	0	11	·	-4	·
SMILES	Rin1-Abl PPI inh	p97 ATPase inh	LYPLA1 counter	PREPL inhibitor	Hck-Nef inh	LYPLA2 counter	p97 confirm
COCCC1CCCCN1C(=O)c1cc(COc2cccc(C(C)=O)c2)on1 (stereo not given)	0	·	0	-3	·	4	·
CSc1ccccc1OCc1cc(C(=O)N(C)C2CCCc3ccccc32)no1 (stereo not given)	3	·	0	-5	·	-3	·
CCOC(=O)c1c(C)[nH]c(C)c1C(=O)COC(=O)c1cccs1	2	·	·	22	·	·	·
COc1ccc(NC(=O)CSc2cn[nH]n2)cc1OC	0	·	3	12	·	6	·
Oc1cccc(NC(=S)N=Nc2c(O)[nH]c3ccc(Br)cc23)c1	0	25*	-7	33	10	1	23*
CCCc1c(C(=O)Nc2ccc(F)cc2C)cnn1-c1ccccc1	-2	-2	3	-5	4	5	·
COc1ccc(Nc2nc(-c3ccccc3)nc3ccccc23)cc1S(=O)(=O)N1CCOCC1	-2	16*	-46	11	30	-66	13
N#C/C(=C(/O)c1cc2ccccc2o1)c1nc2ccccc2s1	-4	26*	0	-5	-14	-2	24*
O=C1NN(c2ccc(F)c(Cl)c2)C(=O)/C1=C\c1cccc(OC(=O)c2cccs2)c1	-2	16*	-7	31	0	9	15
O=C(CCl)Nc1ccccc1C(=O)NCc1ccccc1	2	18*	-1	-1	-2	-2	16*
Cc1c(O)c(CN2CCCCC2)cc2c3c(c(=O)oc12)CCC3	-7	0	1	-5	9	2	·
Cc1[nH]n(-c2ccccc2)c(=O)c1C(c1cccc([N+](=O)[O-])c1O)c1c(C)[nH]n(-c2ccccc2)c1=O	0	24*	-2	-2	2	2	6
O=C(/C=C/c1ccco1)Nc1cccc(C(=O)Nc2ccccc2C(=O)O)c1	-1	46*	-9	14	15	-14	30*
COc1ccc(/C=N/Nc2nc3ccccc3[nH]2)cc1OC	-5	4	8	21	3	9	·
CCOC(=O)c1c(NC(N)=O)sc(C)c1C	-4	0	2	1	0	3	·
S=C(Nc1ccc(Cl)cc1)Nc1cccc2cnccc12	-8	18*	-3	43	1	10	5
O=C1NN(c2cccc(Br)c2)C(=O)/C1=C/c1cccs1	1	17*	-5	3	10	8	23*
CCCCN(C(=O)c1cccc(-n2cccc2)c1)c1c(N)n(Cc2ccccc2)c(=O)[nH]c1=O	2	·	-4	-6	·	-8	·
O=C(CNC(=O)c1cccc(F)c1)N/N=C/c1cccs1	-1	·	-3	9	·	-2	·
Oc1ccccc1Nc1nc(NCc2ccccc2)c2ccccc2n1	3	26*	-10	13	-8	-2	31*
COc1ccc([C@H]2CC(=O)C=C(c3ccnc4ccc(Cl)cc34)C2)cc1	4	·	-3	-40	·	1	·

Source: PubChem (several laboratories)
